Results as given in PubChem BioAssay (NCI).
Compounds without any hit were thinned out: in the full panel of roughly 83,000, 20% have a hit.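 Activity criterion: percent growth below 10, measured after cells in 96-well plates were exposed to a single compound concentration for 48 hours.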 Calls of active or inactive are those of the source.

What follows are compounds tested on HL-60(TB) leukemia (assay: NCI-60 one-dose screen, 48 h (100 = growth as untreated, 0 = no growth, -100 = all killed)). Conditions: 10 µM unless noted.

Row | Structure (SMILES) | growth
1 | CC/C(=C(/c1ccc(Cl)cc1)c1ccc(OCCN2CCOCC2)cc1)c1ccccc1 | 104% (inactive)
2 | O=C(c1ccccc1)C(Br)C(Br)c1cccc([N+](=O)[O-])c1 (centres undefined) | -2.38% (active)
3 | Cc1cccc(Oc2ccc(Nc3ncnc4ccc(NC(=O)CN(C)C)cc34)cc2Cl)c1 | -48% (active)
4 | C=CC(=O)N1CCN(c2cccc(Oc3nccc(Nc4nnc(-c5ccc(Br)cc5)s4)n3)c2)CC1 | 51.1% (inactive)
5 | O=C(/C=C/c1ccc(O)c(O)c1)N1CCN(c2ccc(Cl)cc2)CC1 | 12.9% (inactive)
6 | CC(C)[C@@H]1NC(=O)[C@]2(C)CSC(=N2)c2ccnc(c2)CNC(=O)C[C@@H](/C=C/CCS)OC1=O | 9.07% (active)
7 | N#CC1(C#N)C(c2cccs2)NC(c2cccs2)C1(C#N)C#N (centres undefined) | 99% (inactive)
8 | COCCOC(=O)C1=C(C)NC(=S)NC1c1ccc2c(c1)OCO2 (centres undefined) | 92.1% (inactive)
9 | CN1CCOCCN(C)Cc2ccc3ccc(cc3c2)CN(C)CCOCCN(C)Cc2ccc3ccc(cc3c2)C1 | 20.7% (inactive)
10 | Cc1ccc(C(=O)c2ccc(CC(=O)N=Nc3c(O)[nH]c4ccc(Br)cc34)n2C)cc1 | 89.4% (inactive)
11 | C#C[C@]1(O)CC[C@H]2[C@@H]3CC=C4c5nc(N)sc5CC[C@]4(C)[C@H]3CC[C@@]21C | 87.5% (inactive)
12 | COc1cc2c3c(c(=O)oc2cc1OS(=O)(=O)c1ccc(C(F)(F)F)cc1)CCCCC3 | 107% (inactive)
13 | FC(F)(F)c1cccc(-c2cn3c(ccc4ccccc43)n2)c1 | 114% (inactive)
14 | CS(=O)(=O)c1ccc(-c2nc3ccccc3n2CC(=O)N/N=C/c2ccccc2)cc1 | 141% (inactive)
